Test results reported in the antibiotic and cytotoxicity screens of Wong et al. (2023).
Out of some 39,000 compounds screened, about 3,300 (8.5%) were called active. What follows is part of a selection rich in actives, with near analogues and random picks from the rest.

What follows are compounds tested on HepG2 (assay: cytotoxicity call (relative viability < 0.9)). Details: 10 µM.

Row | Compound | cytotoxicity call
1 | CN(C)CCCCCCNC(=O)[C@H]1C[C@H]2C(=O)NCC(=O)N2[C@H]1c1cccc(OCCO)c1 | inactive
2 | C[C@@H]1CN([C@@H](C)CO)C(=O)c2cc(NS(=O)(=O)c3ccc(F)cc3)ccc2O[C@@H](C)CCCCO[C@H]1CN(C)C(=O)C1CCCCC1 | inactive
3 | C[C@H]1CN([C@@H](C)CO)C(=O)c2cccc(NC(=O)NC3CCCCC3)c2O[C@H]1CN(C)Cc1ccc(Oc2ccccc2)cc1 | inactive
4 | COc1ccccc1-c1ccc2c(c1)O[C@H](CN(C)CC1CCOCC1)[C@@H](C)CN([C@H](C)CO)S2(=O)=O | inactive
5 | C[C@H](CO)N1C[C@H](C)[C@H](CN(C)Cc2ccc(C(F)(F)F)cc2)Oc2ccc(NC(=O)Nc3ccc4c(c3)OCO4)cc2C1=O | inactive
6 | C[C@H](CO)N1C[C@H](C)[C@@H](CN(C)C(=O)Nc2cc(F)ccc2F)Oc2cc(/C=C/c3ccccc3)ccc2S1(=O)=O | inactive
7 | C[C@H](CO)N1C[C@H](C)[C@@H](CN(C)C(=O)Nc2cccc3ccccc23)Oc2ccc(NS(=O)(=O)c3cccs3)cc2C1=O | inactive
8 | Cn1c(=O)cc(N2CCCC(N)C2)n(Cc2ccccc2C#N)c1=O.O=C(O)c1ccccc1 (centres undefined) | active
9 | COc1ccc(S(=O)(=O)N(C)C[C@@H]2OCCCC[C@@H](C)Oc3ccc(NC(=O)NC4CCCCC4)cc3C(=O)N([C@H](C)CO)C[C@H]2C)cc1 | active
10 | C[C@H]1CCCCO[C@H](CN(C)S(=O)(=O)c2ccc(Cl)cc2)[C@@H](C)CN([C@@H](C)CO)C(=O)c2cc(NC(=O)Nc3ccc(C(F)(F)F)cc3)ccc2O1 | inactive
11 | S=C(SN1CCOCC1)N1CCOCC1 | inactive
12 | C[C@@H]1CN([C@@H](C)CO)C(=O)c2cc(NC(=O)Nc3ccccc3)ccc2O[C@@H]1CN(C)Cc1ccc(C(F)(F)F)cc1 | active
13 | COc1ccc(CN(C)C[C@H]2OCCCC[C@H](C)Oc3ccc(NC(=O)Nc4ccc5c(c4)OCO5)cc3C(=O)N([C@H](C)CO)C[C@@H]2C)cc1 | inactive
14 | O=C(C[C@H]1CC[C@@H](NC(=O)CN2CCOCC2)[C@H](CO)O1)NC1CCC1 | inactive
15 | C[C@@H]1CN([C@H](C)CO)C(=O)c2cccc(NS(C)(=O)=O)c2O[C@@H]1CN(C)C(=O)Nc1ccc(F)cc1 | inactive
16 | COCCNC(=O)C[C@H]1C[C@@H]2c3cc(NS(C)(=O)=O)ccc3O[C@@H]2[C@@H](CO)O1 | inactive
17 | COc1ccc(NC(=O)Nc2ccc3c(c2)C(=O)N([C@H](C)CO)C[C@H](C)[C@@H](CN(C)Cc2ccc(Cl)c(Cl)c2)OCCCC[C@@H](C)O3)cc1 | inactive
18 | C[C@H]1CN([C@@H](C)CO)C(=O)Cc2cc(NC(=O)NC3CCCCC3)ccc2O[C@@H]1CN(C)S(=O)(=O)c1cn(C)cn1 | inactive
19 | COc1ccc(-c2nc(N3CCOCC3)c3sc(CN(C)c4ncc(C(=O)NO)cn4)cc3n2)cn1 | active
20 | C#CCOc1ccc(-c2c(C(=O)NC3CCCCC3)oc(OC)c2S(=O)(=O)c2ccc(Cl)cc2)cc1 | active

Row | Compound | cytotoxicity call
21 | C[C@@H]1CN([C@H](C)CO)C(=O)c2cc(C#CCN(C)C)cnc2O[C@@H]1CN(C)C(=O)CCN1CCCCC1 | inactive
22 | Cc1[nH]c(/C=C2\C(=O)Nc3ccc(S(=O)(=O)Cc4c(Cl)cccc4Cl)cc32)c(C)c1C(=O)N1CCC[C@@H]1CN1CCCC1 | active
23 | C[C@@H]1CN([C@H](C)CO)C(=O)c2cc(C#CC3CCCC3)cnc2O[C@H]1CN(C)S(=O)(=O)c1cccc(F)c1 | inactive
24 | Cc1ccc(S(=O)(=O)NCC[C@@H]2CC[C@H](NS(=O)(=O)c3ccccc3Cl)[C@@H](CO)O2)cc1 | inactive
25 | Cc1ccc(S(=O)(=O)n2cc([C@H]3CC(=O)N(C(=O)OCc4ccccc4)[C@H]3C(=O)Nc3cccc4cccnc34)c3ccccc32)cc1 | inactive
26 | C[C@@H]1CCCCO[C@H](CN(C)Cc2ccc(C(F)(F)F)cc2)[C@@H](C)CN([C@@H](C)CO)C(=O)c2cc(NC(=O)Nc3ccc(C(F)(F)F)cc3)ccc2O1 | inactive
27 | CCOC(=O)c1snc2c(=O)nc[nH]c12 | inactive
28 | C[C@@H]1CN([C@H](C)CO)C(=O)c2cc(NC(=O)CCC(F)(F)F)ccc2O[C@H]1CN(C)Cc1ccc(C(F)(F)F)cc1 | inactive
29 | Cc1ccc(S(=O)(=O)N2C[C@@H](O)COC[C@H]3O[C@H](CC(=O)NCc4ccccc4Cl)CC[C@@H]32)cc1 | inactive
30 | COc1ccc(-n2c(C)cc(CN)c2C)cc1 | inactive
31 | COc1ccc(S(=O)(=O)Nc2ccc3c(c2)C(=O)N([C@@H](C)CO)C[C@H](C)[C@H](CN(C)S(=O)(=O)c2ccc(Cl)cc2)OCCCC[C@H](C)O3)cc1 | inactive
32 | C[C@@H]1CN([C@@H](C)CO)C(=O)c2cccc(NC(=O)c3cnccn3)c2O[C@@H]1CN(C)Cc1ccncc1 | inactive
33 | Nc1c(O)cccc1C(=O)O | inactive
34 | Cc1noc(C)c1NC(=O)Nc1ccc2c(c1)C(=O)N([C@@H](C)CO)C[C@@H](C)[C@@H](CN(C)Cc1ccc3c(c1)OCO3)OCCCC[C@@H](C)O2 | inactive
35 | COC(=O)[C@@H](Cc1ccc(-n2cc(C(=O)NO)nn2)cc1)N1CC2=CC(=O)[C@@H](C3CC3)[C@@H]2[C@H]1[C@H](O)Cc1ccccc1 | inactive
36 | C[C@H]1CN([C@@H](C)CO)C(=O)Cc2cc(NC(=O)C3CC3)ccc2O[C@@H]1CN(C)S(=O)(=O)c1cn(C)cn1 | inactive
37 | CCCN1C[C@H](C)[C@H](OC)CN(C)C(=O)c2ccc(NS(=O)(=O)c3cn(C)cn3)cc2OC[C@@H]1C | inactive
38 | COc1ccc(S(=O)(=O)Nc2ccc3c(c2)C(=O)N([C@@H](C)CO)C[C@H](C)[C@H](CN(C)Cc2ccc(Cl)c(Cl)c2)OCCCC[C@@H](C)O3)cc1 | active
39 | C[C@H](CO)N1C[C@H](C)[C@H](CN(C)Cc2ccc(Oc3ccccc3)cc2)Oc2c(NC(=O)Nc3ccc(C(F)(F)F)cc3)cccc2C1=O | inactive
